For twelve molecules, z-score and composite z-score results are on record in PubChem BioAssay.

Test [1] in a line: resazurin metabolic signal in HepG2 cells – cell-based, resazurin fluorescence, 24 h, PK04 Diversity Set, profiling panel (AID 1172). Note: test concentration not given here. As to conditions: HepG2 viability, higher = more signal.
Test [2] can be described thus: budding yeast growth changes without added modifier – OD600, strain BY4716, 24 h, basal condition, primary screen (AID 1173). As to conditions: S. cerevisiae BY4716 growth, OD600, 24 h; higher = more signal, called active from +8 up or from −8 down.
A short description of test [3]: viability profiling in MM1S myeloma cells – cell-based, resazurin fluorescence, basal, 24 h, PK04 Diversity Set, profiling panel (AID 1174).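 Note: MM1S multiple myeloma cell line; test concentration not given here.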 As to conditions: higher = more signal, called active from +8 up or from −8 down. For orientation: Resazurin is reduced to fluorescent resorufin, in cell work by metabolically active cells.
The target in test [4] is Dihydroorotate dehydrogenase (quinone), mitochondrial (Plasmodium falciparum (isolate 3D7)) (UniProt Q08210). Briefly: inhibition of P. falciparum DHODH – biochemical, C-terminal His tag, absorbance 600 nm, primary screen (AID 1175).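 Note: recombinant parasite enzyme with a five histidine tag at its C terminus; test concentration not given here.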 As to conditions: PfDHODH enzyme, DCIP absorbance 600 nm; higher = more signal, called active from +8 up or from −8 down.
Sequence of Dihydroorotate dehydrogenase (quinone), mitochondrial (Plasmodium falciparum (isolate 3D7)) (Q08210 whole entry, looked up): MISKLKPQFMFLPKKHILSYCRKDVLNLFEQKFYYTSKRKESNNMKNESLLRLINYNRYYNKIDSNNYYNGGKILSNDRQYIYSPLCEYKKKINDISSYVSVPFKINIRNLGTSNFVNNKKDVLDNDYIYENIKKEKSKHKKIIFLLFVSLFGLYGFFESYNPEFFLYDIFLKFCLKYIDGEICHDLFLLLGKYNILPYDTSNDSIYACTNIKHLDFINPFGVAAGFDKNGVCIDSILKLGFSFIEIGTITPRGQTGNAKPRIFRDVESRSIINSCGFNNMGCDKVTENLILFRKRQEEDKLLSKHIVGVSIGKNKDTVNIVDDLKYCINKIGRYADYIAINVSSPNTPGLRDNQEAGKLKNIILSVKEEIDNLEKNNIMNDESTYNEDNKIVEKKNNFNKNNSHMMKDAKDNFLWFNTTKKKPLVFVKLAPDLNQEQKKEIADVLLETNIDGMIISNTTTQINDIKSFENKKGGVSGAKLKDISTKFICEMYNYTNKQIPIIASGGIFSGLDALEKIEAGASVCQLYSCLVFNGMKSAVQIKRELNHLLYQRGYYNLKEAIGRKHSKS
Test [5] is described as follows: inhibition of PAO1 biofilm formation – strain PAO1, LB-PBS medium, absorbance 600 nm, primary screen (AID 1176). Note: test concentration not given here. As to conditions: P. aeruginosa PAO1 growth/biofilm, A600, 12 h; higher = more signal.
Test [6] can be described thus: growth modulation of vineyard yeast isolate – strain RM11-1a, OD600, basal, 24 h, primary screen (AID 1177).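 Note: cultures grown under basal conditions with no added stressor; test concentration not given here.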 As to conditions: S. cerevisiae RM11-1a growth, OD600, 24 h; higher = more signal, called active from +8 up or from −8 down.
Test [7] is described as follows: growth of efflux-deficient E. coli DRC39 – strain DRC39, OD650, 24 h, E. coli filamentation inducers, primary screen (AID 1178).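 Note: growth measured as culture turbidity by optical density at 650 nm; test concentration not given here.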 As to conditions: E. coli DRC39 acrAB, higher = more signal, called active from +8 up or from −8 down.
Test [8] is described as follows: growth of efflux-deficient E. coli DRC39 – strain DRC39, OD650, 48 h, E. coli filamentation inducers, primary screen (AID 1179).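 Note: screen aims at cell division blockers that make cells filament.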 As to conditions: E. coli DRC39 delta-acrAB growth, higher = more signal, called active from +8 up or from −8 down.
Test [9] can be described thus: viability profiling in RPMI8226 myeloma cells – cell-based, resazurin fluorescence, basal, 24 h, PK04 Diversity Set, profiling panel (AID 1180).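 Note: RPMI8826 multiple myeloma cell line at 5000 cells per well; test concentration not given here.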 As to conditions: higher = more signal.
In test [10] the target is E3 ubiquitin-protein ligase XIAP (Homo sapiens) (UniProt P98170). Briefly: small molecules binding XIAP protein – biophysical, small-molecule microarray, fluorescence 635 nm, primary screen (AID 1181).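 Note: score merges 667 nm emission and signal to noise over triplicate slides.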 As to conditions: higher = more signal.
Sequence of E3 ubiquitin-protein ligase XIAP (Homo sapiens) (P98170 whole entry, looked up): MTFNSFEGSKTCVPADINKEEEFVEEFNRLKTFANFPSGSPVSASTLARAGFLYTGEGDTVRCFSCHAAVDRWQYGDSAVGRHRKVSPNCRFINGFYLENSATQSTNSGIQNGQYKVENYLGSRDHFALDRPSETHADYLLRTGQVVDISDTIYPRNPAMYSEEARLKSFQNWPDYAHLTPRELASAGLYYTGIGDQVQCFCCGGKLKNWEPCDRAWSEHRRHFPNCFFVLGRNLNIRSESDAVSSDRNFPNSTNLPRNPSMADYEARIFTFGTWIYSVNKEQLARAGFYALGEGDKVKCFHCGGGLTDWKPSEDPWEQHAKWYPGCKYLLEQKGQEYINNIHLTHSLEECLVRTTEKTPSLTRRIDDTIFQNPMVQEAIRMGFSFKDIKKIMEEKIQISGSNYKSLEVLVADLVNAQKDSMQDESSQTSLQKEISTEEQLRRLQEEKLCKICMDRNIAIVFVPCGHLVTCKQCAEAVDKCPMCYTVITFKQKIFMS

Activity calls are given as the source filed them. Unless noted, the rule behind the calls is not given here.

As for `O=C1C[C@]2(c3ccc([N+](=O)[O-])cc3)C(=O)N(CCN3CCOCC3)c3cc(CO)ccc3[C@H]2N1CC12CC3CC(CC(C3)C1)C2`, the z-score is -0.0113 in test [1]; -0.0207 (inactive) in [2]; 0.639 (inactive) in test [3]; 0.277 (inactive) in test [5]; -0.028 (inactive) in [6]; 0.577 (inactive) in test [7]. The z-score in [8] is -0.0127 (inactive); in [9], -0.391. Besides, the composite z-score was -6.92 (inactive) in test [4] and 0.476 in test [10].
As for `CC(=O)OC[C@H]1O[C@@H](ON=C[C@@H](C)[C@H](OCc2ccccc2)C(C)C)[C@H](OC(C)=O)[C@@H](OC(C)=O)[C@@H]1OC(C)=O`, the z-score in test [1] is -1.04; in test [2], 0.0426 (inactive); in test [3] it was -2.37 (inactive); in [5], 1.01 (inactive); in test [6], -0.519 (inactive); in test [7], 0.153 (inactive). The z-score in test [8] is 0.722 (inactive); in [9], -0.8. Also, the composite z-score in test [4] is -0.269 (inactive); in test [10] it was -0.162.
Turning to `COc1ccc(O[C@@H]2[C@H](O)CO[C@H]2C=CC#Cc2ccccc2)cc1`, the z-score in [1] was 0.0873; in test [2], -0.274 (inactive); in test [3], -0.107 (inactive); in [5], 0.578 (inactive); in test [6], 0.905 (inactive); in test [7], -0.01 (inactive). For the same molecule, the z-score in [8] is -0.812 (inactive); in [9], 0.268. Moreover, the results for the composite z-score in test [4] and in test [10] were 0.18 (inactive) and 0.116, respectively.
Regarding `O=C1O[C@@H](c2ccccc2)[C@@H](c2ccccc2)N2[C@@H](c3ccccc3OCCO)[C@]3(C(=O)Nc4ccc(C#CCCO)cc43)[C@@H](C(=O)O)[C@H]12`, the z-score is -0.307 in [1]; -1.28 (inactive) in test [2]; 0.649 (inactive) in [3]; -0.681 (inactive) in [5]; -0.282 (inactive) in test [6]; 0.0701 (inactive) in test [7]. Further, the z-score in test [8] is -0.781 (inactive); in test [9], 0.183. Besides, the composite z-score in test [4] is -2.05 (inactive); in [10], 0.32.
Turning to `CCCC[C@H]1OB(O)C[C@H]2C1=C(C)C[C@H]1C(=O)N(C)C(=O)[C@H]12`, the z-score in test [1] is -0.539; in test [2], -2.09 (inactive); in [3] it was -0.596 (inactive); in test [5], 0.4 (inactive); in test [6] it was -0.776 (inactive); in test [7] it was 0.506 (inactive). The z-score is 0.499 (inactive) in test [8] and -0.466 in [9]. In addition, the results for the composite z-score in test [4] and in [10] were -0.829 (inactive) and -0.256, respectively.
With `CC(=O)OC[C@H]1O[C@H](CCON=C[C@@H](C)[C@H](OCc2ccccc2)C(C)C)C=C[C@@H]1OC(C)=O`, the z-score is -0.374 in test [1]; 0.604 (inactive) in test [2]; -0.81 (inactive) in [3]; 0.0039 (inactive) in test [5]; -0.399 (inactive) in test [6]; -0.983 (inactive) in [7]. For the same molecule, the z-score was -2.1 (inactive) in [8] and -0.429 in test [9]. Further, the composite z-score in [4] was -0.64 (inactive); in test [10] it was -0.215.
For `COC(=O)[C@]1(CO)N=C(c2ccc(OCCCO)cc2)O[C@@H]1c1ccccc1N=[N+]=[N-]`, the z-score is -0.318 in test [1]; -0.114 (inactive) in test [2]; -0.198 (inactive) in test [3]; 0.205 (inactive) in test [5]; -0.709 (inactive) in [6]; -0.131 (inactive) in test [7]. In addition, the values for the z-score in test [8] and in test [9] were 0.57 (inactive) and -0.459, respectively. The results for the composite z-score in [4] and in test [10] were 0.482 (inactive) and 0.964, respectively.
Regarding `COC(=O)[C@@]1(Cc2ccc(F)cc2)[C@@H]2C(=CC(=O)[C@H]2CC(=O)C(=O)N(C)C)CN1C(=O)c1ccccc1`, the z-score was -1.46 in [1]; 1.69 (inactive) in test [2]; -2.73 (inactive) in test [3]; 0.784 (inactive) in [5]; 1.38 (inactive) in [6]; -0.0125 (inactive) in [7]. Also, the z-score was 0.0104 (inactive) in test [8] and -2.94 in test [9]. The composite z-score is 0.354 (inactive) in test [4] and -0.174 in [10].
With `CCN1C(=O)[C@H]2[C@H]3[C@H](O)[C@H](O)CC(=NOC[C@@H](C)[C@H](OCc4ccccc4)C(C)C)[C@@H]3CC[C@H]2C1=O`, the z-score is -0.725 in [1]; -4.63 (inactive) in test [2]; -0.959 (inactive) in test [3]; 0.0525 (inactive) in test [5]; -0.134 (inactive) in test [6]; 1.03 (inactive) in test [7]. In addition, the z-score is 0.992 (inactive) in test [8] and -0.989 in test [9]. The composite z-score in test [4] is -0.613 (inactive); in test [10], -0.0599.
Consider `[N-]=[N+]=NCc1ccccc1C[C@]1(C(=O)NCc2ccccc2)N=C(c2ccc(OCCCO)cc2)O[C@H]1c1ccccc1N=[N+]=[N-]`, for which the z-score in test [1] is -0.269; in test [2] it was 0.316 (inactive); in test [3], -1.53 (inactive); in [5], 1.68 (inactive); in test [6], -0.204 (inactive); in test [7], 0.82 (inactive). Also, the z-score in test [8] was -0.0271 (inactive); in [9], -2.15. Further, the composite z-score in [4] was 0.294 (inactive); in test [10], -0.22.
In the case of `O=C1NC(=O)C2C1C=CC(C(O)Cc1ccccc1)N2Nc1ccccn1` (stereo not given), the z-score in test [1] was -0.507; in test [2], 0.424 (inactive); in test [3], -0.164 (inactive); in test [5], -0.118 (inactive); in test [6] it was -0.979 (inactive); in test [7], 0.374 (inactive). Moreover, the z-score in [8] is 1.42 (inactive); in [9], -0.448. Further, the composite z-score is 0.195 (inactive) in test [4] and -0.136 in [10].
In the case of `COc1ccc(O[C@H]2C=C[C@@H](c3ccccc3)O[C@@H]2COC(=O)CCC(C)=NO[C@@H](C)c2cc(-c3c(C)cc(C)cc3C)no2)cc1`, the z-score is 0.716 in test [1]; 1.04 (inactive) in test [2]; 0.622 (inactive) in test [3]; -0.421 (inactive) in test [5]; 0.108 (inactive) in [6]; 0.291 (inactive) in test [7]. Besides, the z-score was -0.893 (inactive) in [8] and 1.14 in test [9]. Besides, the composite z-score in [4] was 0.188 (inactive); in test [10], -0.151.
